# In the supplement of paper PMC6555819:
# How the values were obtained:
# Test in all cases: PBM binding z-score (relative to random genomic background probes); higher = stronger binding; sequences stand for … in GC…GCGATTGACAGCGTAGAATGAAGG
# [1] = tested on: PPARg:RXRa DBDmut IVT, anti-RXR (DBD mutation: RXRa K156A/R161A, NR concentration 270 nM, RXRa partner concentration 90 nM)
# In short: (§1)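 The probes on custom Agilent 4×180K protein-binding microarrays were double-stranded, with 34-nt variable regions bearing direct-repeat seeds, single-nucleotide variants, half-site ablations and random human genomic background sequences. Incubation lasted 1 h with ligand-free nuclear receptor dimers in PBS pH 7.4, 2% milk, 0.02% Triton X-100, 1 mM DTT, 0.2 mg/mL BSA and 0.4 mg/ml salmon testes DNA. Antibodies against each partner (one per run) detected bound dimers, and fluorescence scans were regression-normalized. Binding z-scores take the random background probes as reference.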
# [2] = tested on: PPARg:RXRa IVT, anti-PPARg (NR concentration 270 nM, RXRa partner concentration 90 nM)
# In short: as §1
# [3] = tested on: PPARg DBDmut:RXRa IVT, anti-PPARg (DBD mutation: PPARg1 K132A/R137A, NR concentration 270 nM, RXRa partner concentration 90 nM)
# In short: as §1
# [4] = tested on: PPARg DBDmut IVT, anti-PPARg (DBD mutation: PPARg1 K132A/R137A, NR concentration 270 nM)
# In short: as §1
# [5] = tested on: PPARg homodimer (NR concentration 180 nM)
# In short: as §1
# [6] = tested on: PXR:RXRa (NR concentration 270 nM, RXRa partner concentration 90 nM)
# In short: as §1
# [7] = tested on: PXR homodimer (NR concentration 270 nM)
# In short: as §1
# [8] = tested on: RARa:RXR (NR concentration 270 nM, RXRa partner concentration 90 nM)
# In short: as §1
# [9] = tested on: RARa homodimer (NR concentration 270 nM)
# In short: as §1
# [10] = tested on: RARb:RXRa (NR concentration 270 nM, RXRa partner concentration 90 nM)
# In short: as §1
Sequence,PBM binding z-score [1],PBM binding z-score [2],PBM binding z-score [3],PBM binding z-score [4],PBM binding z-score [5],PBM binding z-score [6],PBM binding z-score [7],PBM binding z-score [8],PBM binding z-score [9],PBM binding z-score [10]
GCTTACGGGTCAAAGGTTATAGCGTGAATAGAAT,4.36,6.22,1.03,1.18,2.67,5.96,0.264,7.96,0.595,4.33
TTACCAAGGTGAGCTGAGGTCGTTTATCCAACTC,0.956,1.9,-0.2,-0.389,-0.278,4.87,0.621,1.58,-1.08,1.53
CGTCCAAGGTCAATACTAGGTCAGTGAAAGCATT,3.77,5,0.518,0.663,3.8,4.37,1.76,5.42,0.743,5.22
TGTAGTTGGTCAAAGGTCACACACTCGAAATGCG,1.7,6.41,2.33,2.58,5.57,6.06,1.72,7.38,3.74,4.86
GCGACTGGGGCTTCAGCAGGTTACCATAACTTAA,0.693,0.216,-0.978,-1.13,0.227,-0.117,-0.245,0.339,-0.857,-0.108
CGTCAGAGTTCAACTAAGGTAACGTAAAGCACGC,0.228,1.32,0.422,0.416,2.24,5.76,6.21,4.1,1.3,4.73
TCGAGTAGTTTACCAATGGGGCATTCAGCTTTCT,0.933,-0.146,-0.382,0.0492,-0.418,-0.0619,-0.235,0.338,-0.982,0.0508
TAGCCTAGGTCATGGGCCAATATACCACGCGAAC,1.34,3.16,0.749,-0.176,1.44,1.86,-0.28,2.92,0.353,3.77
TCGAGTAGGTTACCAATGGAGCATTCAGCTTTCT,3.08,2.37,-0.0505,-0.361,-0.556,-0.0122,-0.741,-0.35,-0.787,0.629
TCTATTAGTGGATTAGGGCAACCGAAACAGCGGA,2.45,2.24,0.96,1.11,1.27,0.235,0.482,0.458,1.39,0.682
TCATATAGGTAATACACGTGAAAGTCGGCATCTA,3.9,2.2,1.1,1.42,1.33,0.683,0.547,0.919,1.56,0.414
AATACAGGGTCACTAGGCCAGTGTAGGTACGAAT,4.34,5.58,1.71,1.25,2.55,3.37,0.255,4.63,0.647,4.13
GCATATAGGTAATACAACGTGAAAGTCCGATTGT,4.04,2.2,0.468,0.495,-0.277,-0.414,-0.12,-0.549,0.219,-0.451
TCTGCTAGGTGAGTTGGTCAGCTAACGAGCTGCC,1.24,1.52,0.145,-0.743,-1.59,-0.323,-0.828,-0.314,-1.28,0.429
TCTTGTAGATCAACAGGAGGCTAAGAAAGATCGA,1.2,0.746,0.507,0.151,-1.21,-0.24,-0.799,-0.313,-0.265,-0.249
AGAATGAGGTTATTAAGATCAGAGAATTGCGGTC,3.17,2.63,0.323,0.23,0.951,1,0.488,1.2,0.79,1.16
CCTCCTAGGTCATGGTCAGCTAATCTACAGTATG,3.36,3.76,0.488,0.0352,1.57,1.77,0.241,2.36,1.05,4.02
ATATCTAGGTTAAGGGTCATTCAGGTTGGTTCGC,7.59,8.2,6.43,4.16,4.9,5.61,3.45,5.91,3.76,3.98
CGTCCAAGGTCAGCAGGTCAGGGAAAGCGACGTG,3.07,3.53,-0.625,-0.856,4.09,3.83,0.492,5.33,1.3,5.27
AGAACGAGGGCAATGAGTTTATAGCACGGGTGGC,3.6,2.75,0.304,-0.00705,-0.116,4.31,12.1,0.403,-0.186,2.44
CCAACTAGGTCATCCAGGACAGTGAATACATTGA,7.67,7.53,1.61,1.62,2.3,1.94,1.63,2.35,1.24,3.89
GGAACGAGGGCAAGTTGATACCAGAGTTTGATGG,3.63,3.07,-0.214,-0.247,0.551,0.835,0.927,0.537,0.0477,2.45

Sequence,PBM binding z-score [1],PBM binding z-score [2],PBM binding z-score [3],PBM binding z-score [4],PBM binding z-score [5],PBM binding z-score [6],PBM binding z-score [7],PBM binding z-score [8],PBM binding z-score [9],PBM binding z-score [10]
ATCTCTAGGTAAAGTTAGTTCAGTGAATGCAAAT,2.54,2.3,1.03,0.811,1.08,1.65,1.25,1.12,0.947,0.74
ACTTGCAGGCCAAGTTTGGGTCACTCAAACAAAG,2.37,1.92,0.338,0.0722,0.632,0.858,-0.0999,1.61,-0.63,2.05
TGTCAAAGTTCAAATGTAACGTAAGTATCCACAC,0.32,4.15,1.72,2.11,2.82,5.13,4.03,3.93,2.08,5.02
ATATCTAGGTTACATCCGGGTCATTCAGGCTATG,7.39,7.41,3.31,3.16,2.49,3.62,3.73,3.4,1.99,2.63
AGAACGAGGGCAGTGAGTTGATAGCACGGGTGGC,2.18,1.32,0.223,-0.247,-0.315,0.372,2,-0.326,-0.462,1.6
CCTAATTGGTCAGGAGGTCACACACCGGATATGA,1.64,3.67,0.824,0.695,3.7,4.19,1.4,4.5,2.15,3.87
TCTCGGAGGACACGAAGGTCACAGCTTTCCAGAG,1.84,2.4,0.166,-0.192,2.75,3.96,2.33,3.8,0.474,3.97
CCTAGCAGGCCAATCTGGGTCACTCATGGCTTGA,4.04,4.89,-0.176,-0.808,0.139,0.641,-0.181,0.915,-0.68,1.44
ATCTAAAGGTCGAGGTGAGTATAGAGAAAGGGAA,0.937,2.41,1.38,1.16,2.16,2.7,1.07,3.32,1.18,4.33
TCTTGTAGATCAACAGGAGGTTATGAAAGATCGA,1.42,0.582,0.881,1.46,-0.255,0.762,-0.367,0.694,-0.449,0.283
TCTATTAGTTGAAAGGCAACCGACGAGTCCGTTT,2.63,0.0769,0.573,-0.131,1.05,0.694,0.704,0.467,1.11,0.44
CGTCCAAGGTCAGCAGGTAAGTGAAAGCGACGTG,2.46,2.83,0.325,-0.0804,2.47,2.54,-0.0164,3.47,1.22,5
ACTAGCAGGCGAAGTTTGGGTCACTCAAACAAAG,-0.461,0.0553,-0.763,-1.05,-0.0559,0.583,-0.27,1.15,-0.491,1.14
ATCTCTAGGTAAAGGTTCAGTGAATCCCGAGGAT,2.8,3.07,1.06,0.461,0.615,0.795,0.0698,0.886,0.514,1.32
GGAACGAGGGCAAGTTGATAGCTGAGTTTGATGG,3.45,2.67,0.246,-0.342,0.0769,0.535,0.363,0.267,-0.269,2.57
TCTATTGGTTGAAGGGCAACCGACGAGTCCGTTT,1.93,0.82,0.765,0.266,1.09,0.725,0.614,0.74,0.718,1.55
TTACCAAGGTGAAGGTCTTTGATCCCTCTGTAGA,1.88,3.26,-0.214,0.0438,0.225,0.389,-0.43,0.847,-0.184,1.65
CCTACTGGGTCAAAAAGGTCATTGATGCCGATAA,5.6,6.85,0.701,-0.419,4.23,6.02,9.56,6.15,2.31,4.66
AGAATGAGGTTATTAAGGTCAGGGAATTGCGGTC,4.18,4.42,1.61,0.235,2.65,5.11,11.1,4.38,1.85,3.79
CCTAGCAGGACAGGGTCACTCAAGCATTTCGCTT,0.172,1.08,-2.12,-1.5,1.08,2.84,0.281,3.62,0.381,2.57
CCTGCTAGGTCATAGTCAGCTAATCTACAGTATG,3.96,3.31,0.51,0.574,1.15,1.16,-0.0222,1.73,0.243,3.54
TCGTGTAGGTTAGTCGGGGCATTCAGCCAACATA,2.15,1.92,-0.257,-0.153,0.862,0.845,0.707,0.886,0.866,0.996
